Test results taken from the supplement of paper PMC10849652.
About 8,800 targets were measured; listed, in parts, are those with a hit and a random draw of the rest. About 0.5% of all pairs of compound and target were hits. A number with no mark means an inactive call.

Columns and labels:
Assay in all cases: log2 fold change, soluble protein after heating vs DMSO (PISA); higher = thermal stabilisation; K562 lysate, 10 uM; active = over 0.2 and 3.5 SD of the protein, either way, in both replicates (recomputed)
nilotinib = compound: Cc1cn(-c2cc(NC(=O)c3ccc(C)c(Nc4nccc(-c5cccnc5)n4)c3)cc(C(F)(F)F)c2)cn1 [nilotinib]
Outline: (§1)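 K562 pellets were dounce-homogenised in PBS pH 7.4 containing 1 mM MgCl2, and the crude extract, at 1 mg/mL protein, was exposed to 10 μM compound for 30 min. Aliquots were heated for 3 min across 48°C-58°C, pooled, brought to 0.5% NP-40 at 4°C and spun at 21,000xg for 90 min, with the supernatant taken as soluble protein. TMTpro 16plex LC-MS/MS with equalised channel sums quantified that protein. Values are log-two fold changes in thermal stability relative to solvent controls, taken from duplicates.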

[1] = compound: Cc1nc(Nc2n[nH]c3c2CN(C(=O)N[C@H](CN(C)C)c2ccccc2)C3(C)C)c2sccc2n1
Outline: as §1

dasatinib = compound: Cc1nc(Nc2ncc(C(=O)Nc3c(C)cccc3Cl)s2)cc(N2CCN(CCO)CC2)n1 [dasatinib]
Outline: as §1

[2] = compound: Cc1ncc(-c2ccnc(Nc3ccc(S(C)(=O)=O)cc3)n2)n1C(C)C
Outline: as §1

[3] = compound: Cn1cc(-c2ccc3c(c2)CCN3C(=O)Cc2cccc(C(F)(F)F)c2)c2c(N)ncnc21
Outline: as §1

quisinostat = compound: Cn1cc(CNCC2CCN(c3ncc(C(=O)NO)cn3)CC2)c2ccccc21 [quisinostat]
Outline: as §1

tipifarnib = compound: Cn1cncc1[C@@](N)(c1ccc(Cl)cc1)c1ccc2c(c1)c(-c1cccc(Cl)c1)cc(=O)n2C [tipifarnib]
Outline: as §1

[4] = compound: NC(=O)Nc1cc(-c2cccc(F)c2)sc1C(=O)N[C@H]1CCCNC1
Outline: as §1

[5] = compound: NC(=O)c1cnc(N[C@@H]2CCCC[C@@H]2N)nc1Nc1cccc(-n2nccn2)c1
Outline: as §1

[6] = compound: NC1(c2ccc(-c3nc4ccn5c(=O)[nH]nc5c4cc3-c3ccccc3)cc2)CCC1
Outline: as §1

[7] = compound: NCC(=O)Nc1ccc(-n2nc(C(F)(F)F)cc2-c2ccc3c(ccc4ccccc43)c2)cc1
Outline: as §1

vorinostat = compound: O=C(CCCCCCC(=O)Nc1ccccc1)NO [vorinostat]
Outline: as §1

silmitasertib = compound: O=C(O)c1ccc2c(c1)nc(Nc1cccc(Cl)c1)c1ccncc12 [silmitasertib]
Outline: as §1

[8] = compound: O=C1NC(=O)C(c2cnc3ccccn23)=C1c1cn2c3c(cc(F)cc13)CN(C(=O)N1CCCCC1)CC2
Outline: as §1

entospletinib = compound: c1cn2cc(-c3ccc4cn[nH]c4c3)nc(Nc3ccc(N4CCOCC4)cc3)c2n1 [entospletinib]
Outline: as §1

UniProt Q9NUY8, sequence (Q9NUY8 whole entry, looked up): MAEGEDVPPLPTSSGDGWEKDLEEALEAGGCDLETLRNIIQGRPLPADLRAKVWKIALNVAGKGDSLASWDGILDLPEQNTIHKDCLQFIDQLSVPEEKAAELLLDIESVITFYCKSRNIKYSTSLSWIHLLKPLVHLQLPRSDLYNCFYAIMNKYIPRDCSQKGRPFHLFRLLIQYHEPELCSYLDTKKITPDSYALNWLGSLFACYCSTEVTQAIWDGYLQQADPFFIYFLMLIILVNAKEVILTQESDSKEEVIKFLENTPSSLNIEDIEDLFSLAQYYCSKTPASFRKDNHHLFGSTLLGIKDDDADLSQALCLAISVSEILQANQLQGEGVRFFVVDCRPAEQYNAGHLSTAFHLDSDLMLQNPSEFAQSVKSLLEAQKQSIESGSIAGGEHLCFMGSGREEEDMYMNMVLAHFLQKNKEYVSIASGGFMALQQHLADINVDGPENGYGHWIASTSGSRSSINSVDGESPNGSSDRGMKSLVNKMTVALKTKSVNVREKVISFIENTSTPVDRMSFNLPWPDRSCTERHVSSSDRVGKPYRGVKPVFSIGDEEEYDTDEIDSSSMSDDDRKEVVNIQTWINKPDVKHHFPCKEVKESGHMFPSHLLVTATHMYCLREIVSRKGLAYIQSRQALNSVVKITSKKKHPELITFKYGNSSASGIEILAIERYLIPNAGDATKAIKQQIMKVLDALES
UniProt Q9Y5L0, sequence (Q9Y5L0 whole entry, looked up): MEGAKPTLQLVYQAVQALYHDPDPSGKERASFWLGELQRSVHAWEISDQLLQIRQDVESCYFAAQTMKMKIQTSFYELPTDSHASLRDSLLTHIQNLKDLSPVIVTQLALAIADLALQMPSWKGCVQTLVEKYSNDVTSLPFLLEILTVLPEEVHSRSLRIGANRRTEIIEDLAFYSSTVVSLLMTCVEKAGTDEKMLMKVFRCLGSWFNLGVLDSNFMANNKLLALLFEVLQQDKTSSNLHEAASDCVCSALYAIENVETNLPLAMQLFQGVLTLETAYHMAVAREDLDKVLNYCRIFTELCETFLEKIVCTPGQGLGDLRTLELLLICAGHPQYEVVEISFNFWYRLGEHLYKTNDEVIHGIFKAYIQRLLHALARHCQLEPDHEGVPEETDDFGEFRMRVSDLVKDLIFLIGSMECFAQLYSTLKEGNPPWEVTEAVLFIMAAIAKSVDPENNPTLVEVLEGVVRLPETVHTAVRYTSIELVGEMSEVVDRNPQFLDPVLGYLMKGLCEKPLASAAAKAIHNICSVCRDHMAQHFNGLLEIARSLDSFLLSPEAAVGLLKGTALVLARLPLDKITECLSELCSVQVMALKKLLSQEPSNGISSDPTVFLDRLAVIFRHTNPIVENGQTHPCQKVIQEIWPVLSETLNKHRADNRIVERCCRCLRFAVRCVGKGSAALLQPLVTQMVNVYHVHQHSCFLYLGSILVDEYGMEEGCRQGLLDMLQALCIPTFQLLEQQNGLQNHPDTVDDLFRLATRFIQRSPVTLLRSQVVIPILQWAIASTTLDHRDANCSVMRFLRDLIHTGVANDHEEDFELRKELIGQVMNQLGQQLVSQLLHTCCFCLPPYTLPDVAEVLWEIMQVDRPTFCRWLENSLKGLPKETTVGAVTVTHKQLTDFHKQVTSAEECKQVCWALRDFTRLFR
UniProt P68363, sequence (P68363 whole entry, looked up): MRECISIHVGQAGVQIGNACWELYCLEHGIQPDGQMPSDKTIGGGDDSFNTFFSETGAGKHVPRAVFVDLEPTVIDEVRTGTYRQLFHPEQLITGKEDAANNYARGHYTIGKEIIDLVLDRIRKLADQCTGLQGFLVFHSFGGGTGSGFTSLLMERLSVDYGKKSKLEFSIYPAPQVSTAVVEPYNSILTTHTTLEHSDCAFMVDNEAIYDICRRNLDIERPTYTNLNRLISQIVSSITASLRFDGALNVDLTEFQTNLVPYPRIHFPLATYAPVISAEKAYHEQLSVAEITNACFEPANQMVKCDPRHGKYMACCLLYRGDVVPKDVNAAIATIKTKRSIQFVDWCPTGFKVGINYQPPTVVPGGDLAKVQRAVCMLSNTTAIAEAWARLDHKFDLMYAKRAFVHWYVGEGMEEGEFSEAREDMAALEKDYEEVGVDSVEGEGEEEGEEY
UniProt Q92547, sequence (Q92547 whole entry, looked up): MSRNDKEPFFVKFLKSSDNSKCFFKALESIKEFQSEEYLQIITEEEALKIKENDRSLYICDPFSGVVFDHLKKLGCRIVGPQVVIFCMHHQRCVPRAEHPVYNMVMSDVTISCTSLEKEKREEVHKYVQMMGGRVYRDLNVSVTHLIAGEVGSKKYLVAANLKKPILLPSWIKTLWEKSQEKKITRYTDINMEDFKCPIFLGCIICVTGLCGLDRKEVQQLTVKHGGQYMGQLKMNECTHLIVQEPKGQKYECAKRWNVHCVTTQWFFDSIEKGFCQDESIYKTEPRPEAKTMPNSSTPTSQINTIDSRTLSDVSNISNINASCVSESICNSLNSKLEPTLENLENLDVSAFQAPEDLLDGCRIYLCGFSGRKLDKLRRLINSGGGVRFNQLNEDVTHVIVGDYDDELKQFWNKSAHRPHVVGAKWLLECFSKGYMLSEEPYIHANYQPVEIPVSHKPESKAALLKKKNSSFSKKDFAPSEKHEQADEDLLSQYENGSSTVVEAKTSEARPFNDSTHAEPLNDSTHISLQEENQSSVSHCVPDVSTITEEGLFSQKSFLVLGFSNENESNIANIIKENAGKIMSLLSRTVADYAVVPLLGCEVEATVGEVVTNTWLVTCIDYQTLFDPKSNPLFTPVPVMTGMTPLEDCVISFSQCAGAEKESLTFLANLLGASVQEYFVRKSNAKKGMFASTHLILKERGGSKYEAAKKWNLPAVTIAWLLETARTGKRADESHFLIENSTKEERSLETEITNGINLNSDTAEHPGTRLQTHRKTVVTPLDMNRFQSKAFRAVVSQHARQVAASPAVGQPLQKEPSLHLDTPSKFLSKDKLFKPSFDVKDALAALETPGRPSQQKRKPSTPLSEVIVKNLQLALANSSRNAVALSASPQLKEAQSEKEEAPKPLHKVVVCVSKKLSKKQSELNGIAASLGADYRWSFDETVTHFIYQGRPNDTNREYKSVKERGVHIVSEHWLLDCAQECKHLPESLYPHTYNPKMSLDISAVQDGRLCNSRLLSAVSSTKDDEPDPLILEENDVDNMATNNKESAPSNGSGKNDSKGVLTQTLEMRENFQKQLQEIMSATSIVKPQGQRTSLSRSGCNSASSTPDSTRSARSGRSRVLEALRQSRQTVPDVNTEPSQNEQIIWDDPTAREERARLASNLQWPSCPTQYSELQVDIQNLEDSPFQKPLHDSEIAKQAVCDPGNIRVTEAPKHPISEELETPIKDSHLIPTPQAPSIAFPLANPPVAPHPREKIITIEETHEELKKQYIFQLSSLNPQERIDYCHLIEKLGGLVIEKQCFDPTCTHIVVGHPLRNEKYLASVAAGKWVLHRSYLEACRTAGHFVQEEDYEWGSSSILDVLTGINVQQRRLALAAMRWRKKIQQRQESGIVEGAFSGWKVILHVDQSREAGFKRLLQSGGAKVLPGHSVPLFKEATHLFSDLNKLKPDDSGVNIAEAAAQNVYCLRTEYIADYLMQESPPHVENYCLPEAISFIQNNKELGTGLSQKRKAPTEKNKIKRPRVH
UniProt O94842, sequence (O94842 whole entry, looked up): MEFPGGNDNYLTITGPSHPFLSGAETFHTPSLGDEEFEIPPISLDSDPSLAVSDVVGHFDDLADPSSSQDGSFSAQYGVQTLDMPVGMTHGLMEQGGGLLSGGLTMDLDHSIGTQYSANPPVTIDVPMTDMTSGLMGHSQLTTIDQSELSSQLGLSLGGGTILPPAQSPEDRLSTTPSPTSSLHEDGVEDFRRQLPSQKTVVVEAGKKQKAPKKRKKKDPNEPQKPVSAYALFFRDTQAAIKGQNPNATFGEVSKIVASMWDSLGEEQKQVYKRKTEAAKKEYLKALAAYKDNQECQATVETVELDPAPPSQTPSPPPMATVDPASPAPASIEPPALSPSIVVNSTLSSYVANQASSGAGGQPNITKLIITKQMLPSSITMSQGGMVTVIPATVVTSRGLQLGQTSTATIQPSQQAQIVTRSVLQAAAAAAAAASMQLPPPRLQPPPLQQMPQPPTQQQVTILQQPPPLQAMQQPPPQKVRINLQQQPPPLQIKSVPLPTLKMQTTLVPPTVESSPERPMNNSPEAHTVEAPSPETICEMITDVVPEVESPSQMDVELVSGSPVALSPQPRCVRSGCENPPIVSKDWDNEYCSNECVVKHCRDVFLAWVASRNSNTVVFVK
UniProt Q8TBZ6, sequence (Q8TBZ6 whole entry, looked up): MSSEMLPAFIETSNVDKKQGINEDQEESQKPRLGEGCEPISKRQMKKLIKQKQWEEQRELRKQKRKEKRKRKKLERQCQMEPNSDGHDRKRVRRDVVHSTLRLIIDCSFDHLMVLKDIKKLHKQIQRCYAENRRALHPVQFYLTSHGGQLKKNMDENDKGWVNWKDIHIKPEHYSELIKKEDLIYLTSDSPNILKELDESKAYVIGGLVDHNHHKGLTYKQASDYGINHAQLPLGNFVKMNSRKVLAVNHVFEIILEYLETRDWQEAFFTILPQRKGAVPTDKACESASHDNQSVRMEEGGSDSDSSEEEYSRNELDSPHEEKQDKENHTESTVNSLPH
UniProt Q9NUQ7, sequence (Q9NUQ7 whole entry, looked up): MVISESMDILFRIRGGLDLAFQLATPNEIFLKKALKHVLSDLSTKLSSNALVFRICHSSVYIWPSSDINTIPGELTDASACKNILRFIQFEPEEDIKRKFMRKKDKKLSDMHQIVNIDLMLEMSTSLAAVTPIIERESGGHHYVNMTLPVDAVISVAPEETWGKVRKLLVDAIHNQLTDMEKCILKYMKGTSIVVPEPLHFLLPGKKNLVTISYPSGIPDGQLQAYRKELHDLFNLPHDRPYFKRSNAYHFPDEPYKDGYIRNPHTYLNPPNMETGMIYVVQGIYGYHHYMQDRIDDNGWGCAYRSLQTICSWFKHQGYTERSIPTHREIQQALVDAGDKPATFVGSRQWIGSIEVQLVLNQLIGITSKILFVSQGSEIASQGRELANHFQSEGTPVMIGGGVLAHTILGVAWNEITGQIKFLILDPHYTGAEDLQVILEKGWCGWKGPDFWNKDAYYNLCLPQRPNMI

| Target | log2 fold change (nilotinib) | log2 fold change [1] | log2 fold change (dasatinib) | log2 fold change [2] | log2 fold change [3] | log2 fold change (quisinostat) | log2 fold change (tipifarnib) | log2 fold change [4] | log2 fold change [5] | log2 fold change [6] | log2 fold change [7] | log2 fold change (vorinostat) | log2 fold change (silmitasertib) | log2 fold change [8] | log2 fold change (entospletinib) |
| --- | --- | --- | --- | --- | --- | --- | --- | --- | --- | --- | --- | --- | --- | --- | --- |
| TPP2 (UniProt Q5VZU9) | 0.066 | 0.035 | -0.194 | -0.015 | 0.036 | 0.084 | -0.001 | 0.107 | -0.006 | -0.039 | -0.125 | -0.173 | 0.044 | 0.002 | 0.109 |
| TPST2 (UniProt O60704) | -0.02 | -0.03 | -0.007 | 0.016 | 0.008 | -0.076 | -0.058 | 0.064 | -0.064 | -0.087 | 0.045 | 0.132 | -0.03 | -0.048 | 0.016 |
| TRIP12 isoform 2 (UniProt Q14669) | -0.019 | 0.011 | 0.003 | 0.001 | 0.039 | -0.065 | -0.017 | 0.057 | 0.016 | 0.003 | -0.057 | -0.266 (active) | 0.03 | 0.005 | -0.002 |
| TMEM97 (UniProt Q5BJF2) | 0.098 | 0.053 | 0.018 | 0.124 | -0.005 | 0.046 | 0.057 | 0.011 | -0.034 | 0.023 | -0.016 | 0.152 | -0.039 | 0.071 | 0.004 |
| TBC1D23 (UniProt Q9NUY8) | 0.013 | -0.018 | -0.001 | -0.005 | -0.021 | -0.028 | 0.018 | 0.01 | -0.032 | -0.004 | 0.031 | -0.252 (active) | -0.023 | -0.001 | 0 |
| TUBA1B (UniProt P68363) | -0.043 | -0.009 | -0.051 | -0.036 | 0.01 | -0.021 | 0.002 | 0.041 | 0.002 | -0.013 | -0.005 | -0.66 (active) | 0.018 | 0.026 | 0.01 |
| TPM3 isoform 2 (UniProt P06753) | -0.048 | 0.019 | 0.012 | -0.005 | 0.014 | 0.14 | 0.06 | -0.024 | -0.003 | 0.047 | -0.032 | 0.048 | 0.011 | -0.047 | -0.029 |
| TLE3 isoform 4 (UniProt Q04726) | 0.011 | 0.053 | -0.002 | 0.001 | -0.038 | 0.008 | -0.003 | 0.012 | 0.001 | -0.003 | 0.011 | 0.047 | -0.052 | -0.018 | -0.009 |
| TYW3 (UniProt Q6IPR3) | -0.033 | 0.017 | -0.006 | 0.035 | 0.027 | -0.126 | -0.018 | -0.014 | 0.046 | 0.017 | 0.036 | -0.694 (active) | 0 | -0.042 | -0.001 |
| TCAF2 (UniProt A6NFQ2) | 0.051 | 0.004 | 0.001 | 0.05 | 0.042 | -0.061 | -0.037 | 0.047 | 0.041 | -0.011 | 0.019 | -0.27 (active) | 0 | 0 | -0.01 |
| TTL (UniProt Q8NG68) | -0.045 | -0.082 | -0.049 | -0.062 | 0.056 | -0.115 | -0.008 | 0.017 | 0.018 | 0.03 | -0.027 | -0.376 (active) | 0.021 | 0.057 | 0.138 |
| TOX4 (UniProt O94842) | -0.056 | -0.019 | 0.001 | 0.073 | 0.009 | -0.018 | -0.02 | -0.017 | 0.017 | 0.034 | -0.021 | -0.018 | -0.037 | -0.025 | -0.006 |
| TNPO3 (UniProt Q9Y5L0) | -0.016 | 0.017 | 0 | 0.003 | 0.009 | -0.001 | 0.001 | -0.002 | -0.016 | -0.01 | 0.017 | -0.317 (active) | 0.015 | 0.009 | 0.022 |
| TRMT10A (UniProt Q8TBZ6) | 0.008 | -0.027 | -0.07 | 0.019 | 0.013 | -0.028 | 0.005 | 0.01 | 0.028 | -0.01 | 0.032 | 0.072 | -0.058 | -0.063 | -0.012 |
| UFSP2 (UniProt Q9NUQ7) | -0.004 | -0.015 | 0.007 | -0.038 | -0.002 | 0.004 | -0.001 | 0.016 | 0.002 | -0.035 | -0.029 | 0.342 (active) | 0.001 | -0.021 | -0.012 |
| TRIM65 (UniProt Q6PJ69) | -0.025 | -0.008 | -0.059 | -0.021 | 0.005 | -0.016 | -0.004 | 0 | 0.08 | -0.017 | 0.018 | -0.094 | -0.006 | 0.002 | -0.009 |
| UBE2H (UniProt P62256) | -0.021 | -0.041 | 0.046 | 0.02 | 0.021 | -0.015 | -0.049 | 0.014 | 0.005 | -0.041 | 0.023 | 0.093 | -0.003 | -0.003 | -0.012 |
| TMEM263 (UniProt Q8WUH6) | 0.151 | 0.153 | -0.134 | -0.079 | 0.011 | 0.021 | -0.512 (active) | 0.063 | -0.021 | -0.154 | 0.053 | 0.289 | -0.15 | -0.113 | -0.034 |
| TUT4 (UniProt Q5TAX3) | -0.06 | 0.02 | -0.097 | 0.001 | -0.001 | -0.054 | -0.045 | 0.055 | 0.048 | -0.002 | 0.072 | -0.398 (active) | 0.018 | -0.048 | -0.029 |
| TOPBP1 (UniProt Q92547) | 0.013 | -0.056 | 0.003 | 0.006 | 0.02 | -0.018 | 0.049 | -0.002 | 0.039 | -0.007 | 0.032 | -0.387 (active) | 0.019 | -0.074 | 0.028 |
| UBP1 (UniProt Q9NZI7) | -0.019 | -0.039 | 0.008 | 0.05 | 0.002 | -0.125 | -0.084 | 0.01 | 0.008 | -0.058 | -0.002 | -0.182 | 0.008 | -0.01 | -0.002 |
